Source: PubChem BioAssay
PfHsp90 set2: inhibits growth of yeast expressing Plasmodium falciparum Hsp90. S. cerevisiae expressing PfHsp90, BacTiter-Glo ATP, 48 h; yeast lacking PDR1 and PDR3 efflux regulators. 0.32% of 310,000 active. inhibition, % at 9.4 µM;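 active means every replicate shows inhibition above about 80%, whatever the replicate mean, limit read from the data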
tim23-1 inh: tim23-1 yeast growth inhibition; inhibition, % at 20 µM; 1.3% of 330,000 active; S. cerevisiae tim23-1 growth, BacTiter-Glo luminescence, 24 h;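 active means growth inhibition of the mutant yeast at or above 50%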;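 further: temperature-sensitive mutant grown at 25 °C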
TIM10 inh: TIM10 yeast growth inhibition. S. cerevisiae TIM10 strain growth, BacTiter-Glo luminescence, 24 h. inhibition, % at 10 µM. 1.4% of 330,000 active. AID 463195;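 active means inhibition of 40% or more at the single tested concentration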;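 further: wild-type TIM10 isogenic control strain grown at permissive 25 °C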
NLRP3 yeast inh: inhibitors of NALP3 inflammasome in yeast. 0.39% of 330,000 active. Yeast reconstituted NLRP3/ASC/caspase-1, beta-gal luminescence, 24 h. inhibition, % at 10 µM. AID 2825;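 active means inhibition of 50% or more; inactive means inhibition below 50%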
tim10-1 inh: inhibits growth of tim10-1 mutant yeast; 2.2% of 330,000 active; S. cerevisiae tim10-1 ts strain growth, BacTiter-Glo, 24 h; inhibition, % at 20 µM; AID 463190;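 active means inhibition of at least 40%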;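 further: mutant grown at 25 °C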
NALP1 inh: NALP1 inhibition; S. cerevisiae NALP1/ASC/caspase-1 growth, X-gal OD620, 72 h; inhibition, % at 10 µM; 0.61% of 280,000 active; AID 2071; in the data active means inhibition mostly above about 24%, no sharp cut-off; inactive means mostly below about 32%
Large screens that a line does not name were inactive. Compounds with a hit are over-represented: about 4.1% of the library has one in this group of screens.

CCCCn1c(N)c(N(CC(C)C)C(=O)c2ccc(C)c(S(=O)(=O)N3CCCCC3)c2)c(=O)[nH]c1=O	none (no result: NALP1 inh)
O=C(N/N=C\c1c(O)ccc2ccccc12)c1cncc(Br)c1	PfHsp90 set2 107
CCCCSCCCNC(=O)Nc1cccc(OC)c1	NALP1 inh 40
CCCCCCC(=O)Nc1nc(C)c(-c2csc(Nc3ccc(Cl)cc3)n2)s1	none
Cc1ccc(-c2nc3cccnc3s2)cc1NS(=O)(=O)c1ccc2c(c1)OCCO2	PfHsp90 set2 89
CC1=C([N+](=O)[O-])C(c2ccc(Cl)cc2)NC(=O)N1C (stereo not drawn)	none
Cn1c(CC(=O)Nc2ccccc2F)nnc1SCC(=O)Nc1nccs1	none
Cc1ccc2nsnc2c1NS(=O)(=O)c1c(C)ccc2nsnc12	none
Cc1ccc2c(c1)COc1c3ccc(C(=O)N[C@@H](C)CO)cc3nn1-2	none
CCN(CC)S(=O)(=O)c1cccc(NC(=O)CC2CCCC2)c1	none
CSCCC(NC(=O)c1ccccc1Cl)C(=O)N1CCCCC1 (stereo not drawn)	none (no result: NALP1 inh)
Cc1noc(C)c1S(=O)(=O)N(CC(=O)NC(C)c1ccccc1)c1ccc(C(C)C)cc1 (stereo not drawn)	none
C(=N\N=C\c1ccccc1)/c1ccccc1	NALP1 inh 36
O=C(CC1Sc2ncnn2C1=O)Nc1ccc(Br)cc1 (stereo not drawn)	NALP1 inh 85
O=C(Cn1c(=O)oc2cc(S(=O)(=O)N3CCCC3)ccc21)N1CCN(c2ccccc2)CC1	NALP1 inh 39
O=C(NC(=S)Nc1ccccc1Cl)C1CC1	none (no result: PfHsp90 set2)
O=C1C=CC(=O)N1c1ccc(OC(F)F)cc1	PfHsp90 set2 127, NALP1 inh 112 (no result: tim23-1 inh, TIM10 inh, NLRP3 yeast inh, tim10-1 inh)
O=C(NCCCOC(=O)c1ccccc1)c1ccccc1	none (no result: tim23-1 inh, TIM10 inh, NLRP3 yeast inh, tim10-1 inh, NALP1 inh)
CCN(CC)c1ccc(/C=C2/SC(=O)N(C(C)C)C2=O)o1	PfHsp90 set2 86, NALP1 inh 58 (no result: tim23-1 inh, TIM10 inh, NLRP3 yeast inh, tim10-1 inh)
COc1ccc2nc(-c3ccccn3)[nH]c2c1	none
Cc1c(C(=O)NC2CCC(C)CC2)oc2ccccc12 (stereo not drawn)	none
Nc1nc(SCC(=O)c2cc3ccccc3o2)n[nH]1	NALP1 inh 22
CCOc1ccc(OCC)c(S(=O)(=O)n2ccnc2C)c1	none
O=C(Nc1scc(-c2ccccc2)c1C(=O)O)c1ccccc1Cl	none
O=C1/C(=C/c2cccnc2)Oc2cc(OS(=O)(=O)c3ccc(Cl)cc3)ccc21	NALP1 inh 41
COC(=O)CCC(=O)NC(=S)Nc1cc(Cl)ccc1Cl	NALP1 inh 42
O=C1CN(C(=O)/C=C/c2ccc(Br)cc2)CCN1	none (no result: tim23-1 inh, TIM10 inh, NLRP3 yeast inh, tim10-1 inh)
O=C(CCc1ccccc1)Nc1ncn[nH]1	none
CCCCCCC(=O)N(O)C1CC(=O)N(c2ccc(F)cc2)C1=O (stereo not drawn)	PfHsp90 set2 109
Cn1cnc([N+](=O)[O-])c1NC(C)(C)C	none
COc1ccc(-n2nc(C(=O)NCC(=O)N(C)Cc3ccccc3)c3ccccc3c2=O)c(OC)c1	none
COc1ccccc1-c1noc(CSc2nc(N)cc(=O)[nH]2)n1	NALP1 inh 33
CC(C)Cn1c(SC(C)C(=O)NC2CC2)nnc1-c1ccccc1F (stereo not drawn)	none (no result: NALP1 inh)
CC(=O)NNc1nc2ccccc2s1	none
CCCc1[nH][nH]c(=O)c1C(c1ccccc1)C(C#N)C#N (stereo not drawn)	none (no result: PfHsp90 set2)
COc1ccc(C2c3[nH]c4ccccc4c3CCN2CCCn2cccn2)c(C)c1C (stereo not drawn)	NALP1 inh 51
CCN(CC)S(=O)(=O)c1ccc2[nH]c(=O)c3ccccc3c2c1	none
O=C1/C(=C/c2cccnc2)Oc2cc(OS(=O)(=O)c3ccccc3)ccc21	none
CC(C)(C)[C@@H]1COC(=O)[C@H](Cc2ccc(F)cc2)C/C=C\C[C@@H](CC(=O)NCCO)C(=O)N1	none (no result: NALP1 inh)
COc1ccc(-c2cc(C(=O)N/N=C/c3sccc3C)c3ccccc3n2)c(OC)c1	NALP1 inh 41
Cc1ccc(O)c(NC(=S)NC(=O)c2ccc(-c3ccc(Cl)cc3)o2)c1	PfHsp90 set2 122 (no result: NALP1 inh)
CCOC(=O)/C(=C/c1ccc(N2CCC(c3ccccc3)=N2)cc1)C(C)=O	PfHsp90 set2 106 (no result: tim23-1 inh, TIM10 inh, NLRP3 yeast inh, tim10-1 inh)
O=C(Nc1ccc(S(=O)(=O)N2CCCCC2)cc1)c1ccccc1F	none
Cc1cccc(C)c1OCC(O)Cn1nnc2ccccc21 (stereo not drawn)	none
CCO[C@@H]1OC(C(=O)NCc2ccccc2)=C[C@H](C2CCCCC2)[C@H]1CCCO	NALP1 inh 21
COc1cccc(CNC(=S)Nc2cc(C)cc(C)c2)c1	none
OC(CN1CCN(Cc2ccccc2)CC1)Cn1c2ccccc2c2ccccc21 (stereo not drawn)	NALP1 inh 50
Cc1nc(NCc2ccco2)c2c3c(sc2n1)CCC3	none
Cc1ccc(C(=O)N2CCc3ccccc3C2)cc1S(=O)(=O)N1CCOCC1	none
O=C(CN1CCCC1)N/N=C/c1ccc(-c2cccc(Cl)c2)o1	NALP1 inh 32
NS(=O)(=O)c1cccc(NC(=O)CCCC2CCCCC2)c1	none
O=C1C=CC(=O)N1c1ccc(O)cc1	PfHsp90 set2 109
CC(=O)c1cccc(NC(=O)CN(C)Cc2ccc(OC(F)F)cc2)c1	none
COc1ccc(-c2cc(C(F)F)n3ncc(C(=O)Nc4cc(C)on4)c3n2)cc1	NALP1 inh 43
Cc1ccc(S(=O)(=O)N2CCN(C(=O)COC(=O)Cc3ccc(Cl)cc3)CC2)c(C)c1	none (no result: NALP1 inh)
COc1ccc(OC)c(C2=NOC(C(=O)Nc3cc(C)on3)C2)c1 (stereo not drawn)	NALP1 inh 34
OCC(O)C(O)C(O)C(O)c1nc2ccccc2[nH]1 (stereo not drawn)	NALP1 inh 25
O=C(CN1C(=O)NC2(CCCCC2)C1=O)N1CCN(S(=O)(=O)c2cccc(F)c2)CC1	none
CN(C1=C(NC(=O)c2ccccc2)C(=O)c2ccccc2C1=O)C1CCS(=O)(=O)C1 (stereo not drawn)	NALP1 inh 43
O=S(=O)(c1ccc(Cl)nc1)N1CCCC1	none (no result: NALP1 inh)
Cc1ccc(NC(=O)COc2ccc3c(c2)OCO3)c(C)c1	none (no result: PfHsp90 set2, NALP1 inh)
COc1ccc(-c2cc(C(F)F)n3ncc(C(=O)Nc4c(C)n(C)n(-c5ccccc5)c4=O)c3n2)cc1	none
COc1ccc(NC(=O)NNC(=O)COc2ccc3cc(Br)ccc3c2)cc1OC	NALP1 inh 30
COc1ccccc1NC(=O)C(CC(C)C)NC(=O)C1CCCCC1 (stereo not drawn)	NALP1 inh 41
CCC(c1nnnn1C(C)(C)CC)N(CCCO)Cc1cc2cc(C)cc(C)c2[nH]c1=O (stereo not drawn)	NALP1 inh 35 (no result: tim23-1 inh, TIM10 inh, NLRP3 yeast inh, tim10-1 inh)
COc1ccc(CNC(=O)CN2CCN(S(=O)(=O)c3cccs3)CC2)cc1OC	NALP1 inh 35 (no result: PfHsp90 set2)
CCOCC(=O)Nc1nc2ccccc2s1	none
COc1ccccc1NC(=O)C1CCN(c2ncccn2)CC1	NALP1 inh 25
Cc1cc(NC2CCCCC2)nc(NCc2ccccc2)n1	NALP1 inh 62
O=C(NC1CC2CCCC(C1)N2Cc1ccccc1)c1ccc([N+](=O)[O-])cc1 (stereo not drawn)	none
CSC[C@@H]1NC(=S)N(c2ccc(C)cc2)C1=O	NALP1 inh 76
